Source: PubChem BioAssay (EPA / NIEHS)
“And” between values parts separate entries of the source, which are not always exact repeats. Equal values may be shown once. More than one record can exist for a structure, and the calls need not agree. The source made the active and inactive calls. Rule for the calls: active = hit-call score of the fitted dose curve at least 0.9, where 1 is the maximum; inactive = score below 0.9.

Read-out: Interleukin-8 (IL8), CXCL8 (gene 3576)
Assay: BSK_LPS_IL8: BioMAP Diversity Plus: LPS Assay for Interleukin-8 (IL8) Biomarker Activity (AID 2283078)
Settings: primary human HUVEC with PBMC; actives raise or lower the signal
Protocol: BSK_LPS is a cell-based, multiplexed-readout assay that uses umbilical vein endothelium and peripheral blood mononuclear cells, a human vascular primary cell co-culture, with measurements taken at 24 hours after chemical dosing in a 96-well plate.BSK_LPS_IL8 is an assay component measured in the BSK_LPS assay. It measures IL-8 antibody related to regulation of gene expression using ELISA technology.Data from the assay component BSK_LPS_IL8 was analyzed into 1 assay endpoint. This assay endpoint, BSK_LPS_IL8, was analyzed with bidirectional fitting relative to DMSO as the negative control and baseline of activity. Using a type of binding reporter, gain or loss-of-signal activity can be used to understand changes in the signaling as they relate to the gene CXCL8. Furthermore, this assay endpoint can be referred to as a primary readout, because this assay has produced multiple assay endpoints where this one serves a signaling function. To generalize the intended target to other relatable targets, this assay endpoint is annotated to the cytokine intended target family, where the subfamily is interleukins.
The levels of cell surface (or secreted, indicated by the prefix "s") biomarker endpoints were measured by ELISA. Overt cytotoxicity to cells in confluent adherent cultures (all systems other than the BT system) was assessed by measuring total protein levels using sulforhodamine B (SRB) staining in parallel cultures at the time of biomarker measurements, indicated as SRB endpoints. For proliferation assays for adherent cell types, individual cell types are cultured at sub-confluence and relative cell numbers quantified by SRB staining at time points optimized for each system (48 h: 3C and CASM3C systems; 72 h: BT and HDF3CGF systems; 96 h: SAg system). SRB was performed by staining cells with 0.1% SRB after fixation with 10% TCA and reading wells at 560 nm.Viability and proliferation of PBMC (T cells) was quantified by Alamar Blue reduction for the SAg and BT systems. For PBMC viability (referred to as PBMC Cytotoxicity within the assay endpoint names), cells were plated (75,000/well in a 96-well plate) and then chemical samples added for 1 h before addition of activators, SEB and TSST-1 (20 ng/mL final concentration each). Cells were incubated for 90 h. Then, Alamar Blue (20 uL/well) (Invitrogen, Cat DAL1100) was added for 6 h, and the plates were read with a fluorescence microplate reader at 546/580 nm (excitation/emission). For PBMC proliferation, cells were plated and activated as above but incubated for only 16 h prior to addition of Alamar Blue. Plates were read after 6 h.

| SMILES | outcome | AC50 |
| --- | --- | --- |
| CC(C)CC(=O)CC(C)CC(C)C (centres undefined) | inactive |  |
| COC(=O)/C=C\C(=O)OC | inactive |  |
| COc1cc(CNC(=O)CCCC/C=C/C(C)C)ccc1O | inactive |  |
| C1CN(CCOCCN2CCOCC2)CCO1 | inactive | 4.01 µM (active) |
| Cc1cc(-n2nc3ccc(Cl)cc3n2)c(O)c(C(C)(C)C)c1 | inactive |  |
| CCC[Si](OC(C)=O)(OC(C)=O)OC(C)=O | inactive |  |
| CCCCCCCCCC/C=C/C1CC(=O)OC1=O (centres undefined) | inactive |  |
| CC[N+](CC)(CC(=O)Nc1c(C)cccc1C)Cc1ccccc1 |  | 0.182 µM (active) |
| CC(C)C1OCCN1CCOC(=O)NCCCCCCNC(=O)OCCN1CCOC1C(C)C (centres undefined) | inactive |  |
| Sc1nc2ccccc2s1 | inactive |  |
| COc1ccccc1Oc1c(NS(=O)(=O)c2ccc(C(C)(C)C)cc2)nc(-c2ncccn2)nc1OCCO |  | 20 µM (active) and 9.01 µM (active) |
| CCCCC(CC)COC(=O)C=Cc1ccc(OC)cc1 (centres undefined) | inactive | 12.9 µM (active) |
| Oc1cccc2ccccc12 | inactive |  |
| COc1ccc(C(=O)c2ccccc2O)c(O)c1 | inactive |  |
| CCCCCCCCCCCCCCCCCC[N+](C)(C)C |  | 7.3 µM (active) |
| CN(C)CCC(c1ccc(Cl)cc1)c1ccccn1 (centres undefined) | inactive |  |
| Cc1c(C(N)=O)cc([N+](=O)[O-])cc1[N+](=O)[O-] | inactive |  |
| O=[N+]([O-])c1cc(S(=O)(=O)Nc2ccccc2)ccc1Nc1ccccc1 |  | 22.7 µM (active) and 20 µM (active) |
| CN(C)Cc1cc(C(C)(C)C)c(O)c(C(C)(C)C)c1 | inactive |  |
| O=C(C(=O)c1ccccc1)c1ccccc1 |  | 0.0917 µM (active) |
| CCCCCCC(O)CCCCCCCCCCC(=O)OC (centres undefined) | inactive |  |
| OC(C(F)(F)F)(C(F)(F)F)C(O)(C(F)(F)F)C(F)(F)F | inactive |  |
| CCC(C)=NO | inactive |  |
| Cc1cccnc1 | inactive |  |
| CN(C)c1ccc(C(c2ccccc2)c2ccc(N(C)C)cc2)cc1 |  | 15.2 µM (active) |
| CC[N+](CC)(CC(=O)Nc1c(C)cccc1C)Cc1ccccc1 (tested in a mixture with another compound) | inactive |  |
| CCCCCCCCCCC1CO1 (centres undefined) |  | 37.5 µM (active) |
